Assay outcomes from PubChem.
Rows were chosen to be rich in hits. Some 1.9% of all compounds tested hit in one or more screens of this group.
Menin-MLL FL inh: qHTS Assay for Inhibitors Targeting the Menin-MLL Interaction in MLL Related Leukemias: Competition With Fluorescein Labeled MLL-derived Peptide; Fluorescence polarization, fluorescein-MLL peptide displacement from menin; FP activity change, % at 61.4 µM; 290,000 tested, under 10 active; active = well fitted curve in the direction sought with a large enough effect in the polarisation, not every such curve was filed as active; inconclusive = small, poorly fitted or top-dose-only effect, or effect the other way, or a change in a side signal; inactive = no such curve, though single readings can be large or run the other way; the % refers to the polarisation
ClpP mod: qHTS Assay for Activators of ClpP; Potency, µM (series often up to 57.5 µM); hit rate 1.9% among 340,000; purified B. subtilis ClpP, FRET peptide cleavage, 20 min; active = well fitted falling curve with a large enough effect; inconclusive = small, poorly fitted or top-dose-only effect; inactive = no such curve, though single readings can be large or run the other way; also: the source files actives as falling curves though it sought activators and does not explain the sign; nearly all actives have a fitted effect of over 65% in size
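FRET quenching reversal measured ClpP activation: 10 microg/mL B. subtilis ClpP at pH 8 with the FRET-FV decapeptide, read at 430 nm after 320 nm excitation. The 20-min minus 0-min signal was scaled between DMSO/no-enzyme wells and ADEP (5.8 microM final).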
PINK1 expr mod: A Quantitative High throughput Screen to Identify Chemical Modulators of PINK1 Expression | Potency, µM (doses to about 76.6 µM), usual class: activators | PINK1 immunofluorescence, high-content cytometry, 24 h | hit rate 0.2% among 410,000 | AID 624263, 2012; active = well fitted activation curve with a large enough effect; inconclusive = small, poorly fitted or top-dose-only effect; cell line not stated here; also: nearly all actives have a fitted effect of over 65% in size
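Stable cell line, 250 cells/well, 12 h attachment; compounds pinned at 5 concentrations, 24 h; CCCP control. Fixed with nuclear dye, primary antibodies 12 h at 10 degrees C, secondary plus cell stain; laser-scanning cytometer read.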
MLL CXXC-DNA inh: qHTS Fluorescence Polarization Assay for Inhibitors of MLL CXXC domain - DNA interaction | Potency, µM (doses to about 115 µM), hits mostly inhibitors | MLL-CXXC / FITC-HOXA9 DNA fluorescence polarization | hit rate 0.037% among 290,000 | Histone-lysine N-methyltransferase 2A (Homo sapiens), Q03164 | AID 2662, 2010; active = well fitted inhibition curve with a large enough effect in the polarisation, with a control signal flat, not every such curve was filed as active; inconclusive = small, poorly fitted or top-dose-only effect, or effect the other way, or a change in a side signal; inactive = no such curve, though single readings can be large or run the other way; the % refers to the polarisation
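Steps: dispense CXXC domain solution (7 uM) → pin compounds or unlabeled HOX-A9 DNA control → 5 min ambient → add FLSN-HOX-A9 solution (50 nM) → spin → 30 min ambient → fluorescence polarization. Tris pH 7.5/NaCl/DTT/BSA buffer.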
Menin-MLL TR inh: qHTS Assay for Inhibitors Targeting the Menin-MLL Interaction in MLL Related Leukemias: Competition With Texas Red Labeled MLL-derived Mutant Peptide; O00255; Menin + Texas Red MLL mutant peptide, fluorescence polarization; Potency, µM (top dose mostly 61.6 µM), usual class: inhibitors; hit rate 0.23% among 270,000; AID 1768, 2009; active = well fitted inhibition curve with a large enough effect in the polarisation, with a control signal flat, not every such curve was filed as active; inconclusive = small, poorly fitted or top-dose-only effect, or effect the other way, or a change in a side signal; inactive = no such curve, though single readings can be large or run the other way; the % refers to the polarisation
Target sequence (O00255 whole entry, looked up): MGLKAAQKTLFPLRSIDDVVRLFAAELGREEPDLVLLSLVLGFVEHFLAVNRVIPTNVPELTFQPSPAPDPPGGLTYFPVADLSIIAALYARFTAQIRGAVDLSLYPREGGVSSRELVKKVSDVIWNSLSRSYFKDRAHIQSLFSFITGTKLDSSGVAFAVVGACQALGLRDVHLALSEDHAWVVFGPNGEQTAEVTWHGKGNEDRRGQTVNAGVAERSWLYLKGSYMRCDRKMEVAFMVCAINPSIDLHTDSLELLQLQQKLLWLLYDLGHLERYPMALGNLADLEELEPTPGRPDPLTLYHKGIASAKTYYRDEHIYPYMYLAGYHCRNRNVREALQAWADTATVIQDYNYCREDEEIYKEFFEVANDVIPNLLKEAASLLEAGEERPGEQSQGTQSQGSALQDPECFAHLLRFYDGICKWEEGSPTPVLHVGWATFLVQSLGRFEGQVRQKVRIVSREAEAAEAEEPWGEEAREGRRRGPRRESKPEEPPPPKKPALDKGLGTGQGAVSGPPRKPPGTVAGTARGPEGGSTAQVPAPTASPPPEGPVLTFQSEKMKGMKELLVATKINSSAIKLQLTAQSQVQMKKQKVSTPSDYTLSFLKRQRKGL
Epigenetic reg: Quantitative High-Throughput Screen for Regulators of Epigenetic Control; Potency, µM (top dose mostly 53.9 µM), hits mostly activators; murine LDR cells, GFP reporter derepression, 30 h; AID 1865, 2009; hit rate 0.2% among 280,000; active = well fitted activation curve with a large enough effect; inconclusive = small, poorly fitted or top-dose-only effect; also: nearly all actives have a fitted effect of over 60% in size
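In this reporter-derepression format, murine cells bearing a silenced integrated CMV-GFP locus incubate with test compound (30 h, 37 C), then are washed and imaged; fluorescent objects of 20–120 um count as induced cells.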
A number is an active result; 0 = inactive; ? = inconclusive; - = no result shown.

SMILES	Menin-MLL FL inh	ClpP mod	PINK1 expr mod	MLL CXXC-DNA inh	Menin-MLL TR inh	Epigenetic reg
O=C(NCCCc1nc2ccccc2n1CCCCOc1ccccc1)C1CCCCC1	-	0	0	-	-	-
Cc1ccc(C)c2[nH]c(=O)c(C(c3nnnn3CCc3ccccc3)N3CCOCC3)cc12 (stereo unspecified)	0	28.2µM	0	0	0	0
O=C(NN=Cc1ccc(O)cc1)C(=O)NN=Cc1ccc(O)cc1	-	-	0	-	-	-
O=C(COC(=O)c1ccc(Br)cc1)Nc1cccnc1Cl	-	0	0	-	-	-
O=C1c2ccccc2NC2(CCCCC2)N1N=C1CCCCC1	0	17.8µM	0	0	0	0
Fc1ccc(-c2cc(C(F)(F)F)nc(NCc3ccccc3)n2)cc1	-	22µM	0	-	-	0
C(=C\c1cccc2ccccc12)/c1nnc(-c2cccs2)o1	0	28.2µM	0	0	0	0
COC(=O)c1ccccc1N(Cc1ccccc1)S(C)(=O)=O	0	25µM	0	0	0	0
COc1ccc(C(=O)N2CCC3(CC2)c2ccccc2[C@@H](NC(=O)c2ccccn2)[C@@H]3OC)c(O)c1	-	-	0	-	-	-
Cc1ccc(-c2nc3ccccc3o2)cc1NC(=S)NC(=O)c1cc2ccccc2o1	0	15.8µM	0	0	0	0
N#Cc1ccc2ccn(CC(=O)NCc3ccccc3)c2c1	0	25µM	-	0	0	0
CC(C)CNS(=O)(=O)c1ccc(NC(=O)Cn2nc(-c3ccc(F)cc3)ccc2=O)cc1	0	28µM	?	0	0	?
CCNc1ncc2nc(-c3cccs3)c(=O)n(CCC#N)c2n1	?	-	0	-	0	-
O=C(N/N=C/c1cnc(N2CCCCC2)s1)c1ccc(C(F)(F)F)cc1	0	0	7.1µM	0	?	0
Cn1c(N)c(S(=O)(=O)c2ccc(Br)cc2)c2nc3ccccc3nc21	0	14µM	0	0	0	0
Cc1ccc(CNC(=O)c2cc3c(=O)n4ccccc4nc3n(Cc3ccco3)c2=N)cc1	0	0	0	0	0	0
O=C1CCCC2=C1C(c1ccco1)Nc1ccc3ccccc3c12 (stereo unspecified)	0	35.5µM	0	0	?	0
CCN(CC(=O)Nc1ccccc1C(F)(F)F)C(=O)c1oc2c(Cl)cccc2c1C	-	35µM	0	-	-	-
COCCN1CCN(C(=O)c2cnn(-c3nccc(-c4ccccc4OC)n3)c2-c2ccco2)CC1	-	-	0	-	-	-
CS(=O)(=O)NCCNc1ncc(C(F)(F)F)cc1Cl	0	-	0	0	0	0
COCCN(C(=O)COC(=O)/C=C/c1cccc(OC)c1)c1c(N)n(CC(C)C)c(=O)[nH]c1=O	-	31.6µM	0	-	-	-
COC(=O)c1cc(NC(=O)c2cccc(Cl)c2)c(=O)oc1/C=C/Nc1cc(C)cc(C)c1	?	-	-	?	?	3.55µM
Cc1ccc(C)c(NC(=O)Cn2c(=O)n(Cc3ccccc3)c(=O)c3oc4ccccc4c32)c1	-	0	0	-	-	?
O=C(c1cccc(Cl)c1)N1CCC(C(=O)N2CCN(Cc3ccccc3)CC2)CC1	0	28.2µM	0	0	0	-
CN(C)C=Nc1ncc2c3ccccc3n(Cc3ccccc3)c2c1C#N	0	32µM	0	0	0	0
SMILES	Menin-MLL FL inh	ClpP mod	PINK1 expr mod	MLL CXXC-DNA inh	Menin-MLL TR inh	Epigenetic reg
COC(=O)c1cc2nc(-c3ccc(OC)c(OC)c3)cc(C(F)(F)F)n2n1	0	3.2µM	0	0	0	0
COc1ccc(C(=O)CCC(=O)Nc2ccc(C)c(Cl)c2)cc1	-	0	0	-	-	0
COc1ccc2nc(N3C(=O)CC(Cc4ccc(C)cc4)C3=O)sc2c1 (stereo unspecified)	0	0	0	0	0	0
CCC1(C2CCN(Cc3cc4ccccc4o3)CC2)NC(=O)N(CC2COc3ccccc3O2)C1=O (stereo unspecified)	-	-	0	-	-	-
CCN(c1cccc(C)c1)S(=O)(=O)c1ccc2[nH]c(=O)c(=O)[nH]c2c1	0	22.4µM	0	0	0	0
CC(c1nc2ccccc2[nH]1)n1c(=O)c(-c2cccs2)nc2ccccc21 (stereo unspecified)	-	22.4µM	-	-	-	-
CC[n+]1cccc(Br)c1	-	0	0	-	-	-
